Measurements as given in the supplement of paper PMC13380429.
Values without a mark were called inactive.

These molecules were tested on Vero E6 infected with SARS-CoV-2 (assay: inhibition of SARS-CoV-2 cytopathic effect; higher = more antiviral protection, active = above 15). Details: 8.33 nM; 48 h.
In the case of `CC1(C)CC(Oc2ccc(-c3ccc(-c4cn[nH]c4)cc3O)nn2)CC(C)(C)N1`, the “inhibition of SARS-CoV-2 cytopathic effect” value (shortened to “inhibition”) is reported as 0.25%.
`O=C(/C=C\n1cnc(-c2cc(C(F)(F)F)cc(C(F)(F)F)c2)n1)NNc1cnccn1` [selinexor] was tested, and the “inhibition” value was -3.07%.
For `CCCCc1ccc(O)cc1O` [rucinol], the “inhibition” value was -3.11%.
`Nc1ncnc2c1ncn2[C@@H]1O[C@H](CO)C[C@H]1O` [cordycepin] was tested, and the “inhibition” value was 0.92%.
With `COc1cc(NC(=O)c2ccccn2)ccc1Cl` the “inhibition” value was -1.87%.
`Cc1onc(-c2ccccc2Cl)c1C(=O)N[C@@H]1C(=O)N2[C@@H]1SC(C)(C)[C@@H]2C(=O)O` [cloxacillin] was tested, and the “inhibition” value was -1.52%.
For `CC(C)Cn1cnc2c1c(=O)n(C)c(=O)n2C` [isbufylline], the “inhibition” value was 0.75%.
For `CNC(=O)[C@H](Cc1ccccc1)NC(=O)[C@H](CC(C)C)[C@H](CSc1cccs1)C(=O)NO` [batimastat], the “inhibition” value was -1.84%.
In the case of `O=C(Nc1ccccc1)OCC(CN1CCCCC1)OC(=O)Nc1ccccc1` (stereo not given) [diperodon], the “inhibition” value is reported as -0.37%.
For `CC(C[N+](C)(C)C)OC(N)=O` (stereo not given) [bethanechol], the “inhibition” value was 2.96%.
In the case of `Cc1ncc([N+](=O)[O-])n1CC(O)CN1CCOCC1` (stereo not given) [morinidazole], the “inhibition” value is reported as -0.21%.
With `Cc1nnc(C(C)C)n1C1C[C@H]2CC[C@@H](C1)N2CC[C@H](NC(=O)C1CCC(F)(F)CC1)c1ccccc1` (stereo in doubt) [maraviroc] the “inhibition” value was -1.45%.
`O=c1[nH]cnc2nc[nH]c12` [hypoxanthine] was tested, and the “inhibition” value was 2.78%.
For `CCC(=N\O)/C(C)=C/c1ccc(F)cc1`, the “inhibition” value was -0.21%.
In the case of `Cc1cc(/C=C2\SC(=O)N(c3ccccc3)C2=O)c(C)n1-c1cccnc1`, the “inhibition” value is reported as -0.28%.
With `CC(C)(COP(=O)(O)OP(=O)(O)OC[C@H]1O[C@@H](n2cnc3c(N)ncnc32)[C@H](O)[C@@H]1OP(=O)(O)O)[C@@H](O)C(=O)NCCC(=O)NCCS` [coenzyme-A] the “inhibition” value was 0.97%.
For `O=c1[nH]c(=O)n([C@H]2C[C@H](O)[C@@H](CO)O2)cc1Br` [broxuridine], the “inhibition” value was 1.06%.
`NC(=O)NC(=O)Cc1ccccc1` [phenacemide] was tested, and the “inhibition” value was 0.22%.
In the case of `O=C(OOC(=O)c1ccccc1)c1ccccc1` [benzoyl-peroxide], the “inhibition” value is reported as 2.38%.
`Cc1ccc(NC(=O)c2ccc(CN3CCN(C)CC3)cc2)cc1Nc1nc(-c2cccnc2)cs1` [masitinib] was tested, and the “inhibition” value was 0.48%.
`FC(F)(F)c1cc(NC(=S)Nc2ccc(Br)cc2-c2nnn[nH]2)cc(C(F)(F)F)c1` was tested, and the “inhibition” value was -1.08%.
`Cc1cc(C)c(NC(=O)C2CC3CCC2C3)c(C)c1` (stereo not given) was tested, and the “inhibition” value was -1.21%.
With `O=[N+]([O-])c1cc([N+](=O)[O-])c(/C=C/c2ccc(Cl)c(Cl)c2)cc1/C=C/c1ccc(Cl)c(Cl)c1` the “inhibition” value was 1.02%.
In the case of `CO[C@H]1CC=C2CCN3CCC4=C(CC(=O)OC4)[C@]23C1`, the “inhibition” value is reported as -0.91%.
With `CN1C(=O)C(F)=C[C@]2(C)[C@H]3CC[C@]4(C)[C@@H](C(=O)NCc5nc6cccnc6[nH]5)CC[C@H]4[C@@H]3CC[C@@H]12` the “inhibition” value was -0.43%.
`CN1CCC(COc2cnc(-c3cccc(Cn4nc(-c5cccc(C#N)c5)ccc4=O)c3)nc2)CC1` was tested, and the “inhibition” value was 1.71%.
`C[C@]12CC[C@@H]3c4ccc(O)cc4CC[C@H]3[C@@H]1CC[C@@H]2O` [estradiol] was tested, and the “inhibition” value was 2.24%.
`Nc1nc2c(ncn2COCCO)c(=O)[nH]1` [acyclovir] was tested, and the “inhibition” value was 6.63%.
With `N#Cc1ccccc1OCC(O)CNCCNC(=O)Nc1ccccc1` (stereo not given) the “inhibition” value was 0.87%.
In the case of `O=C(Cc1cccc(OC(F)(F)F)c1)Nc1ccc(CCCCc2nnc(NC(=O)Cc3ccccn3)s2)nn1`, the “inhibition” value is reported as -0.26%.
In the case of `CN1CCCN=C1/C=C/c1cccs1` [pyrantel-pamoate], the “inhibition” value is reported as 1.39%.

Same assay, conditions: 100 nM; 48 h
`CC(=O)OCC1=C(C(=O)O)N2C(=O)[C@@H](N)[C@H]2SC1` [7-aminocephalosporanic-acid] was tested, and the “inhibition” value was -5.2%.
For `O[C@@H](CN1CCC(Cc2ccc(F)cc2)CC1)c1ccc(Cl)cc1` (racemic) [eliprodil], the “inhibition” value was 0.19%.
For `CCCCOc1ccc(C(=O)Nc2ccc(F)cc2F)cc1`, the “inhibition” value was -3.66%.
`CC(C)Nc1cccnc1N1CCN(C(=O)c2cc3cc(NS(C)(=O)=O)ccc3[nH]2)CC1` [delavirdine] was tested, and the “inhibition” value was 1.56%.
`COc1ccc2ccc(=O)oc2c1CC=C(C)C` [osthol] was tested, and the “inhibition” value was 1.91%.
In the case of `CCN(CC)CCNC(=O)c1cc(Br)c(N)cc1OC` [bromopride], the “inhibition” value is reported as -0.25%.
For `O=C(O)c1c(Sc2ccccc2)c2cc(Cl)ccc2n1Cc1ccc(Cl)cc1`, the “inhibition” value was -0.5%.
In the case of `CC[C@@H](C)Nc1cc(C(=O)N[C@H]2C[C@H]3CC[C@@H](C2)N3c2ccc(C(=O)C3CC3)cn2)c(C)cc1C(N)=O`, the “inhibition” value is reported as -3.63%.
For `CC1(C)CC(Oc2ccc(-c3ccc(-c4cn[nH]c4)cc3O)nn2)CC(C)(C)N1`, the “inhibition” value was 2.2%.
In the case of `O=C(/C=C\n1cnc(-c2cc(C(F)(F)F)cc(C(F)(F)F)c2)n1)NNc1cnccn1` [selinexor], the “inhibition” value is reported as -7.87%.
`CCCCc1ccc(O)cc1O` [rucinol] was tested, and the “inhibition” value was 2.12%.
For `Nc1ncnc2c1ncn2[C@@H]1O[C@H](CO)C[C@H]1O` [cordycepin], the “inhibition” value was 1.03%.
`COc1cc(NC(=O)c2ccccn2)ccc1Cl` was tested, and the “inhibition” value was 1.63%.
`Cc1onc(-c2ccccc2Cl)c1C(=O)N[C@@H]1C(=O)N2[C@@H]1SC(C)(C)[C@@H]2C(=O)O` [cloxacillin] was tested, and the “inhibition” value was 0.8%.
`CC(C)Cn1cnc2c1c(=O)n(C)c(=O)n2C` [isbufylline] was tested, and the “inhibition” value was 0.2%.
With `CNC(=O)[C@H](Cc1ccccc1)NC(=O)[C@H](CC(C)C)[C@H](CSc1cccs1)C(=O)NO` [batimastat] the “inhibition” value was -3.51%.
`O=C(Nc1ccccc1)OCC(CN1CCCCC1)OC(=O)Nc1ccccc1` (stereo not given) [diperodon] was tested, and the “inhibition” value was 0.05%.
For `CC(C[N+](C)(C)C)OC(N)=O` (stereo not given) [bethanechol], the “inhibition” value was -4.87%.
With `Cc1ncc([N+](=O)[O-])n1CC(O)CN1CCOCC1` (stereo not given) [morinidazole] the “inhibition” value was -0.51%.
For `Cc1nnc(C(C)C)n1C1C[C@H]2CC[C@@H](C1)N2CC[C@H](NC(=O)C1CCC(F)(F)CC1)c1ccccc1` (stereo in doubt) [maraviroc], the “inhibition” value was 1.77%.
With `O=c1[nH]cnc2nc[nH]c12` [hypoxanthine] the “inhibition” value was 1.76%.
With `CCC(=N\O)/C(C)=C/c1ccc(F)cc1` the “inhibition” value was 0.55%.
With `Cc1cc(/C=C2\SC(=O)N(c3ccccc3)C2=O)c(C)n1-c1cccnc1` the “inhibition” value was 1.31%.
With `CC(C)(COP(=O)(O)OP(=O)(O)OC[C@H]1O[C@@H](n2cnc3c(N)ncnc32)[C@H](O)[C@@H]1OP(=O)(O)O)[C@@H](O)C(=O)NCCC(=O)NCCS` [coenzyme-A] the “inhibition” value was 2.41%.
`O=c1[nH]c(=O)n([C@H]2C[C@H](O)[C@@H](CO)O2)cc1Br` [broxuridine] was tested, and the “inhibition” value was 1.08%.
With `NC(=O)NC(=O)Cc1ccccc1` [phenacemide] the “inhibition” value was -0.3%.
In the case of `O=C(OOC(=O)c1ccccc1)c1ccccc1` [benzoyl-peroxide], the “inhibition” value is reported as -1.92%.
For `Cc1ccc(NC(=O)c2ccc(CN3CCN(C)CC3)cc2)cc1Nc1nc(-c2cccnc2)cs1` [masitinib], the “inhibition” value was 1.05%.
`FC(F)(F)c1cc(NC(=S)Nc2ccc(Br)cc2-c2nnn[nH]2)cc(C(F)(F)F)c1` was tested, and the “inhibition” value was -1.11%.
With `Cc1cc(C)c(NC(=O)C2CC3CCC2C3)c(C)c1` (stereo not given) the “inhibition” value was -3.03%.
In the case of `O=[N+]([O-])c1cc([N+](=O)[O-])c(/C=C/c2ccc(Cl)c(Cl)c2)cc1/C=C/c1ccc(Cl)c(Cl)c1`, the “inhibition” value is reported as -3.12%.
For `CO[C@H]1CC=C2CCN3CCC4=C(CC(=O)OC4)[C@]23C1`, the “inhibition” value was 1.32%.
For `CN1C(=O)C(F)=C[C@]2(C)[C@H]3CC[C@]4(C)[C@@H](C(=O)NCc5nc6cccnc6[nH]5)CC[C@H]4[C@@H]3CC[C@@H]12`, the “inhibition” value was -0.05%.
With `CN1CCC(COc2cnc(-c3cccc(Cn4nc(-c5cccc(C#N)c5)ccc4=O)c3)nc2)CC1` the “inhibition” value was 1.4%.
In the case of `C[C@]12CC[C@@H]3c4ccc(O)cc4CC[C@H]3[C@@H]1CC[C@@H]2O` [estradiol], the “inhibition” value is reported as -0.69%.
In the case of `Nc1nc2c(ncn2COCCO)c(=O)[nH]1` [acyclovir], the “inhibition” value is reported as 6.1%.
In the case of `N#Cc1ccccc1OCC(O)CNCCNC(=O)Nc1ccccc1` (stereo not given), the “inhibition” value is reported as -0.54%.
`O=C(Cc1cccc(OC(F)(F)F)c1)Nc1ccc(CCCCc2nnc(NC(=O)Cc3ccccn3)s2)nn1` was tested, and the “inhibition” value was -1.18%.
For `CN1CCCN=C1/C=C/c1cccs1` [pyrantel-pamoate], the “inhibition” value was 2.36%.
